Experimental data from PubChem BioAssay AID1159607 (Small Molecule Screening Facility, UW Madison, 2016).
Among all 70,000 compounds or so, about 400 (0.57%) were called active. No stated cut-off is given here; in the data, active means FP signal below about 40; inactive means the rest. What follows is part of a selection rich in actives, with near analogues and random picks from the rest.

What follows are molecules tested on RMI core complex (RMI1/RMI2) binding to FANCM MM2 peptide, human (assay: disruptors of RMI1/RMI2 association with MM2 peptide – biochemical, fluorescence polarization, human, primary screen (AID 1159607)). Conditions: RMI core complex with F-MM2 peptide, at 33 µM, active compounds read low.

FP signal (polarization), inactive:
COc1ccc(-c2nnc(NC(=O)c3cc(Cl)sc3Cl)o2)c(OC)c1 62
O=C(NCCC1=CCCCC1)C(=O)NCC(c1ccco1)N1CCOCC1 (stereo unspecified) 57
Nc1c(C(=O)c2ccc(Cl)cc2)sc2nc(-c3cccs3)cc(C(F)(F)F)c12 19
Nc1ccc2c(c1)N(C(=O)c1ccccc1)CCC2 68
O=c1c2scc(-c3ccccc3)c2ncn1Cc1ccccc1 64
CCc1ccccc1NC(=O)c1csc(Nc2ccc(S(C)(=O)=O)cc2)n1 77
O=C(Nc1ccccc1-c1nc2ccccc2s1)c1ccc(Cl)s1 60
Clc1ccc(C=Nc2cccnc2)c(Cl)c1 63
O=C(c1cccc(C(F)(F)F)c1)N1CCC(c2nnc(C3CC3)s2)CC1 61
Cc1nc2c(=S)[nH]nc(-c3ccccc3)c2s1 68
CC(C)(C)c1cc(NC(=O)CSc2nnc3ccccn23)cc(C(C)(C)C)c1 59
CCc1ccccc1NC(=O)C(=O)NCCCN1CCOC(c2ccccc2)C1 (stereo unspecified) 72
O=C(CCCSc1ccc(NC(=O)C2CC2)nn1)NCc1ccccn1 67
COc1ccc(S(=O)(=O)Nc2ccccc2C(=O)O)cc1C 62
COc1ccc(-c2noc(Cn3cnc4c(nnn4Cc4cccc(F)c4)c3=O)n2)cc1 76
Nc1cc(-c2ccccc2)no1 63
Cc1nc(-c2ccc(S(=O)(=O)N3CCN(C(=O)c4ccco4)CC3)s2)cs1 60
CS(=O)(=O)NCC(c1ccco1)N1CCOCC1 (stereo unspecified) 57
CCOc1ccccc1C(=O)NCC(=O)N1CCOC(c2ccccc2)C1 (stereo unspecified) 73
O=C(O)/C=C/C(=O)Nc1ccc(Oc2ccc(Cl)cc2)cc1 53
COc1ccc(-c2nc(NC(=O)c3cccc(NS(=O)(=O)c4ccccc4)c3)sc2C)cc1 52
CSc1cccc(NC(=O)C(=O)NCCN2CCN(c3ccccc3F)CC2)c1 87
COc1cccc(-n2c(=S)sc3c(=O)[nH]c(SCC(=O)Nc4ccc(C)c(F)c4)nc32)c1 48
CC(C)c1c(O)ccc2c1CCC1[C@@](C)(CO)CCC[C@]21C (stereo partly specified) 58
CSc1cccc(NC(=O)C(=O)NCCc2ccccc2)c1 65
CCc1nnc(NC(=O)CSc2ccc3nc(-c4ccccc4)cn3n2)s1 55
CCOC(=O)N1CCc2c(sc(NC(=O)CSc3ccccc3)c2C(N)=O)C1 67
COc1ccc(S(=O)(=O)CC(=O)Nc2cc(C)nn2-c2nc3ccccc3s2)cc1 78
COc1ccc(N)cc1N1CCCCC1=O 62
COc1ccccc1CCNC(=O)CSc1nnc2ccc(-c3cccnc3)nn12 55
CCOC(=O)c1ccc2nc(NC(=O)/C=C/c3ccccc3Cl)sc2c1 62
O=C(NCc1cccs1)C(=O)N1CCN(c2cccc(Cl)c2)CC1 53
COC(CC(=O)O)c1nc2ccccc2s1 (stereo unspecified) 59
COC(=O)c1cc(OC)c(OC)cc1NC(=O)C1Cc2ccccc2C(=O)O1 (stereo unspecified) 56
CCOC(=O)c1oc2ccccc2c1NC(=O)c1cccc(N2C(=O)CCC2=O)c1 74
O=C(CCn1cncn1)N1CCN(C(=O)N2CCOCC2)CC1 63
Cc1ccc(C(=O)CSc2nnc3ccc4ccccc4n23)cc1C 75
COc1ccc(NC(=O)c2c(F)cccc2F)cc1N1CCCCC1=O 54
C=CCn1c(SCCC(=O)Nc2scc(-c3ccc(Cl)cc3)c2C(=O)OCC)nc2sc3c(c2c1=O)CCC(C)C3 (stereo unspecified) 84
O=C(Nc1ccc(Br)cc1)Nc1c[nH]c2ccccc12 56
CCc1cc(C(=O)c2ccc(OC)cc2)c(NC(=O)CN2CCN(C)CC2)s1 69
COc1ccccc1CCNC(=O)Cc1csc(Nc2ccc(F)cc2)n1 65
CC(=O)SCC(=O)Nc1sccc1C#N 66
COc1ccc2nc(-c3ccc(F)c(NC(=O)c4ccccc4C(F)(F)F)c3)cn2n1 87
COC(=O)Nc1ccc2c(c1)C(=O)N(C)c1ccccc1O2 57
O=C(NCCc1ccccc1)NCC(c1ccsc1)N1CCOCC1 (stereo unspecified) 64
CC(=O)c1ccc(NC(=O)CSc2nc(C(F)(F)F)cc(=O)[nH]2)cc1 54
CCCOc1ccc(S(=O)(=O)N2CCN(c3ccc(F)cc3)CC2)cc1C 66
COc1ccc(-c2cc(=O)n(CC(=O)N3CCN(c4ccccc4OC)CC3)cn2)cc1 65
COc1cccc2cc(-c3cc(=O)oc4cc(OCC(=O)OC(C)(C)C)ccc34)c(=O)oc12 67
CCOC(=O)c1nn(-c2ccccc2C)c(=O)cc1NCCC(c1ccccc1)c1ccccc1 54
COc1cccc2cc(C(=O)Nc3ccc4nc(N5CCN(C)CC5)sc4c3)oc12 64
CCOC(=O)c1ccc(NC(=O)CSc2nnc(NC(=O)COc3ccc(Cl)cc3Cl)s2)cc1 62
O=C(Cn1c2c(c(=O)n(C3CCCCC3)c1=O)CCC2)Nc1ccc2c(c1)OCCO2 58
CCOc1ccc(-c2noc(-c3cc(-c4cc(C)ccc4C)n[nH]3)n2)cc1OC 95
Cc1[nH]c(=O)[nH]c(=O)c1CCC(=O)Nc1ccc(F)c(Cl)c1 60

FP signal (polarization), active:
COc1ccc(-c2nnc(NC(=O)/C=C/c3ccccc3Cl)o2)c(OC)c1 35
CC[N+](C)(CC)CCC[n+]1c(-c2ccccc2)c2cc(N)ccc2c2ccc(N)cc21 -45
COc1ccc(-c2csc3c(=O)n(Cc4cc(=O)n5ccccc5n4)cnc23)cc1OC -23
O=C(Cc1csc(Nc2ccc(F)cc2)n1)NCc1ccccn1 9
COc1ccc(C(=O)Nc2nc(-c3ccccc3)c(C)s2)cc1 33
